# Screens: PubChem BioAssay, NMMLSC
# Hits are enriched below; roughly 0.92% of the tested compounds scored in any of these assays.
# RPL19A-GFP yeast – modulators of TOR pathway RPL19A-GFP in S. cerevisiae; S. cerevisiae RPL19A-GFP strain, flow cytometry, 3 h; hits give low values; percent response vs DMSO, % at 10 µM; hit rate 0.3% among 330,000; AID 2025;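 active = percent response vs DMSO below 50%; inconclusive = fewer than 70 events counted for the yeast strain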;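 also: median channel GFP fluorescence of the barcoded RPL19A-GFP strain; ratio of sample median GFP to plate DMSO average so 100% = DMSO; lower means less RPL19A-GFP as with rapamycin TOR inhibition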
# AGP1 TOR yeast – alters AGP1-GFP fluorescence in TOR pathway yeast screen; GFP response vs DMSO, % at 10 µM; S. cerevisiae AGP1-GFP multiplex flow cytometry, 3 h; GFP as percent of DMSO wells; hit rate 0.02% among 320,000; AID 2066;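 active = GFP response relative to DMSO above a set limit, near screen average plus 3 SD, cut at about 150% in these data; inconclusive = fewer than 70 cells counted for the yeast strain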;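 also: median GFP channel fluorescence of the gated AGP1 strain per well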
# LAP4-GFP MLPCN – alters LAP4-GFP fluorescence in TOR pathway yeast screen; hit rate 0.34% among 320,000; GFP response vs DMSO, % at 10 µM; S. cerevisiae LAP4-GFP multiplex, flow cytometry GFP, 3 h; median GFP as percent of DMSO wells;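 active = GFP response vs DMSO above a set limit, about the screen mean plus 3 SD, cut at about 150% in these data; inconclusive = under 70 cell events counted for the yeast strain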
# MEP2-GFP yeast – yeast TOR pathway MEP2-GFP modulation. S. cerevisiae MEP2-GFP strain, flow cytometry GFP, 3 h; 100% = DMSO control level. GFP response vs DMSO, % at 10 µM. hit rate 0.51% among 330,000;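 active = GFP response versus DMSO above a set limit, roughly screen mean plus 3 SD, cut at about 180% in these data; inconclusive = fewer than 70 cells counted for a yeast strain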;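 also: median GFP fluorescence of the barcode-gated MEP2-GFP cells per well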
# CIT2 TOR yeast – yeast TOR pathway CIT2-GFP modulation. AID 2029. hit rate 0.065% among 320,000. GFP response vs DMSO, % at 10 µM. S. cerevisiae CIT2-GFP strain, flow cytometry, 3 h; 100 means same as DMSO wells;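 active = GFP response relative to DMSO above a set limit, near the screen mean plus 3 SD, cut at about 150% in these data; inconclusive = Fewer than 70 cells measured for a yeast strain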;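 also: ratio of well median GFP fluorescence to mean of DMSO wells on the plate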
# Numbers without * were called inactive; ? = inconclusive; · = no result shown; + = active, no number; [ ] = remark or other dose.
SMILES,RPL19A-GFP yeast,AGP1 TOR yeast,LAP4-GFP MLPCN,MEP2-GFP yeast,CIT2 TOR yeast
CCOC(=O)C1(Cc2ccccc2Cl)CCN(C(=O)CCn2ccnc2C)CC1,78.8,132.5,156.9*,388.3*,130.9
CCN1C(=O)/C(=C\c2cccc(OC(=O)c3ccco3)c2)SC1=S,46.6*[may fluoresce violet],?,76.7,?,?
O=S(=O)(c1ccccc1)N(Cc1ccccn1)Cc1ccccn1,105.5,93.7,86.5,107.1,104.5
CN(C)CCC1c2ccc(Cl)cc2CCc2cccnc21 (configuration not stated) (tested in a mixture with another compound),105.4,102.2,109.1,117.2,109.3
CCc1ccc(Nc2oc(C)cc(=O)c2C(C)=O)cc1,90.1,14.6,71.8,298.4*[may fluoresce violet],?
Cn1c(=O)c2c(ncn2CC(=O)Nc2nc(-c3ccccc3Cl)cs2)n(C)c1=O,13.4*[may fluoresce violet],?,69.0,209.9*[may fluoresce violet],?
CC1CC(NC(=O)c2cc3c(=O)n4ccccc4nc3n2C)CC(C)(C)C1 (configuration not stated),26.1*[may fluoresce violet],?,78.8,130.3,?
CCN(CC)c1ccc2c(C)c(Cl)c(=O)oc2c1,102.8,91.1,100.1,96.4,92.3
CCn1c(=O)c2c(nc(SCC(=O)N3CCC(C)CC3)n2C)n(C)c1=O,48.7*[may fluoresce violet],?,80.8,363.5*[may fluoresce violet],?
Cn1c(C(=O)O)cc2c(=O)n3ccccc3nc21,48.9*,101.0,89.3,208.9*,120.3
O=C(c1ccc(Cl)cc1)N1CCCOC1,50.1,?,89.3,409.8*[may fluoresce violet],?
Cc1nn(C(C)C(=O)c2cccc(Cl)c2)c(C)c1[N+](=O)[O-] (configuration not stated),104.2,98.0,104.0,113.5,105.2
Cc1ccc(Oc2nc3ccccn3c(=O)c2/C=C(\C#N)C(=O)NC2CCS(=O)(=O)C2)c(C)c1 (configuration not stated),99.7,96.4,87.6,103.7,101.7
COc1ccccc1N1CCN(C(=O)CCc2nnc3ccc(N4CCCC4)nn23)CC1,96.3,100.3,94.5,102.5,108.8
COC(=O)c1ccccc1-c1c2ccc(=N)cc-2oc2cc(N)ccc12,624.5,666.5*[may fluoresce green],+[may fluoresce green],+[may fluoresce green],+[may fluoresce green]
O=C(CSc1cc(Cl)ccc1Cl)NC1CCCC1,103.9,95.1,91.2,104.7,91.5
CC(OC(=O)CCc1nc2ccccc2c(=O)[nH]1)C(=O)c1ccc(Br)cc1 (configuration not stated),102.9,103.3,98.5,94.2,102.1
Cc1noc(NS(=O)(=O)c2ccc(NC(=O)NC(C)(C(F)(F)F)C(F)(F)F)cc2)c1C,106.3,101.2,92.0,107.2,96.1
CCOc1cc(/C=N/NC(=O)c2ccncc2)cc(Cl)c1OS(C)(=O)=O,102.8,97.5,89.5,102.8,98.3
COc1ccccc1/C=C/C=N/NC(=O)c1cccs1,96.1,93.5,156.4*,91.8,78.1
COc1ccc(N2CCN(C(=O)COC(=O)CCc3ccccc3OC)CC2)cc1,97.9,97.8,103.7,100.8,103.9
O=C(CNC1CCCCC1)Nc1ccc(S(=O)(=O)N2CCCCC2)cc1,103.7,103.6,96.1,105.5,103.0
O=C1C2C3C=CC(C4CC34)C2C(=O)N1/N=C/c1ccc([N+](=O)[O-])o1 (configuration not stated),93.5,88.7,158.4*,99.5,80.5
N=c1c(C(=O)NCc2ccccc2)cc2c(=O)n3ccccc3nc2n1CCCN1CCOCC1,14.5*[may fluoresce violet],?,73.4,231.2*[may fluoresce violet],?
COC(=O)c1cccc(NC(=O)Nc2ccc(Cl)cc2Cl)c1,51.0,20.0,110.1,721.0*[may fluoresce violet],?
C1CCN(c2nc(N3CCCCC3)nc(N3CCNCC3)n2)CC1,91.7,81.8,98.5,218.4*[may fluoresce violet],?
COc1ccc(Cl)cc1NC(=O)CN1CCC(NC(=O)C2CC2)CC1,93.8,85.8,94.3,100.8,89.6
CCc1nnc(NC(=O)c2ccc(S(=O)(=O)N3CCCC(C)C3)cc2)o1 (configuration not stated),103.0,114.7,150.5*,115.6,106.3
COC(=O)c1cc(C(=O)Nc2cccc(C)n2)cc([N+](=O)[O-])c1,50.1,·,85.6,224.9*[may fluoresce violet],?
O=C(COCC(=O)NCc1ccccc1)NCc1ccccc1,94.3,100.9,101.2,92.6,102.2
